HttQ103 aggreg = mutant huntingtin aggregation inhibition. PC12 HttQ103-GFP aggregates, Acumen cytometry, 40 h. Potency, µM (titrated, usually from 46.1 µM), hits mostly inhibitors. 1.1% of 220,000 active. AID 1688; active = well fitted curve in the direction sought with a large enough effect; inconclusive = small, poorly fitted or top-dose-only effect, or another doubt; inactive = no such curve, though single readings can be large; an effect the other way counts as inactive or inconclusive; note: nearly all actives have a fitted effect of over 60% in size
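Using laser scanning cytometry, GFP-positive aggregates were counted after lysis of PC12 cells induced with 100 nM tebufenozide to express HTT exon 1 Q103–GFP. Compounds were tested in titration.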
ALDH1A1 block = inhibitors of human aldehyde dehydrogenase 1A1; AID 1030; Potency, µM (series often up to 75.3 µM), hits mostly inhibitors; 7.3% of 220,000 active; Purified ALDH1A1, NADH fluorescence, propionaldehyde substrate; P00352
HPGD block = blocks human HPGD enzyme activity; Potency, µM, actives largely listed as inhibitors; AID 894; 4.3% of 150,000 active; P15428; purified HPGD, NADH fluorescence kinetic, PGE2 substrate
Target sequence (P15428 whole entry, looked up): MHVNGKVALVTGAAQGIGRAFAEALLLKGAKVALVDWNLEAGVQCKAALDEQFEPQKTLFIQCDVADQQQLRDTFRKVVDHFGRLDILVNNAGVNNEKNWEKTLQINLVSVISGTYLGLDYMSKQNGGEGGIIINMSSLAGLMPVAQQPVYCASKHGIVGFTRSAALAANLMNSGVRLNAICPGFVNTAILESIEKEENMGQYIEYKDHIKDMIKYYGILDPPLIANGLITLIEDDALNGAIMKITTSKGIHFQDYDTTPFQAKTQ
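NADH formation kinetics: reaction with 30 uM PGE2 and 1 mM NAD+ (final), 20 nM enzyme, Tris-HCl pH 8 with Tween 20, after 15 min compound preincubation at room temperature. Fluorescence change, last versus first of five reads.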
HTT cytoprotect = cytoprotection in Huntington HTT-Q103 PC12 cell model. PC12 HTT-Q103 induced, cytoprotection, ATP luminescence, 40 h. Potency, µM (series often up to 56.4 µM), usual class: activators. 0.14% of 230,000 active; active = well fitted curve in the direction sought with a large enough effect; inconclusive = small, poorly fitted or top-dose-only effect, or another doubt; inactive = no such curve, though single readings can be large; an effect the other way counts as inactive or inconclusive; note: nearly all actives have a fitted effect of over 45% in size
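Readout: ATPlite luminescence (ATP level). Model: stable PC12, inducible Htt exon1 Q103-GFP. Inducer: tebufenozide, 100 nM final. Compounds: dose series. No G418 in medium.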
JMJD2E inh = blocks human JMJD2E demethylase activity; JMJD2E catalytic domain, FDH-coupled NADH fluorescence (FDH is formaldehyde dehydrogenase); Potency, µM (series often up to 57.1 µM), actives largely listed as inhibitors; 1.6% of 230,000 active; note: nearly all actives have a fitted effect of over 50% in size
Target sequence (B2RXH2 1-337 limits assumed): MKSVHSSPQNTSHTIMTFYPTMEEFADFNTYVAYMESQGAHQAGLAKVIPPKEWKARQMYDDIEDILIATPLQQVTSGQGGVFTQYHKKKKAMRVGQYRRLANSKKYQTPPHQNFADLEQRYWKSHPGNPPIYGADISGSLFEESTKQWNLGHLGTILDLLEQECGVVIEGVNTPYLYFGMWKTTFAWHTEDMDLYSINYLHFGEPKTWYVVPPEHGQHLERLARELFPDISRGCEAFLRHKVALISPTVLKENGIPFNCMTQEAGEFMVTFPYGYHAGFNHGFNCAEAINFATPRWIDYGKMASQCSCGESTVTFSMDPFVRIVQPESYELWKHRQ
LMNA splice mod = LMNA splicing modulation | HeLa LMNA splicing GFP/RFP minigene ratio, 48 h | Potency, µM (highest dose often 46.1 µM), hits mostly inhibitors | 0.01% of 200,000 active | AID 1487; active = well fitted inhibition curve with a large enough effect in the signal ratio, with a control signal flat, not every such curve was filed as active; inconclusive = small, poorly fitted or top-dose-only effect, or effect the other way, or a change in a side signal; the % refers to the signal ratio
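S3 HeLa cells stably expressing lamin A-EGFP splicing minigene plus DsRed2, 600 cells/well, 48 h compound exposure at 37C. Laser-scanning cytometry; analysed as GFP (500-530 nm)/RFP (575-640 nm) total intensity ratio; 0.5% DMSO vehicle.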
Hits are given with their value; . = inactive; ? = inconclusive; / = not tested or not shown; ! = a repeat was not active; [ ] = another dose, or the depositor's remark. Shown are actives, neighbours in structure and some others; about 9.2% of the full set was active somewhere. Unless noted, calls come from the whole dose curve; as a rule, active = well fitted inhibition curve with a large enough effect (not every such curve was filed as active); inconclusive = small, poorly fitted or top-dose-only effect, or another doubt; inactive = no such curve, though single readings can be large or run the other way.

SMILES	HttQ103 aggreg	ALDH1A1 block	HPGD block	HTT cytoprotect	JMJD2E inh	LMNA splice mod
COc1ccc2c(c1)c(CC(=O)OCC(=O)O)c(C)n2C(=O)c1ccc(Cl)cc1	.	.	.	.	.	.
COCCn1c(SCC(=O)N2CCCc3ccccc32)nc2cccnc21	.	3.2µM	.	?	.	.
COc1ccc(N2C(=O)CC(n3c(CCCCO)nc4ccccc43)C2=O)cc1 (configuration not stated)	.	3.55µM	.	.[0.074 µM]	.	.
O=C(/C=C/c1ccc(O)c(O)c1)OCCc1ccccc1	/	?	?	/	20µM	?
O=C(O)CCCCCNc1nc2ncn(Cc3ccccc3)c2c(=O)[nH]1	.	?	.	.	.	.
COc1ccccc1CN1CC[C@@]2(CCCN(C(C)=O)C2)C1	/	.	.	.	/	/
O=C(CN1C(=O)C2(OCCO2)c2ccccc21)c1ccc(Br)cc1	.	14µM	/	.	.	?
S=c1[nH]nc(-c2cc(-c3ccccc3)n[nH]2)n1/N=C/c1ccc(Br)s1	.[9.22 µM]	.	/	.[10 µM]	.	/
CCCC(=O)N1CCN(c2ccc(NC(=O)c3cc4ccccc4o3)cc2Cl)CC1	11.2µM	?	?	.[10 µM]	?	?
CCCCN(C)CCNC(=O)Cn1ncc2c3ccccc3n(CCC)c2c1=O	/	/	/	/	/	.
O=c1c(-c2ccc(F)cc2)nc2cnc(Oc3cccc(Cl)c3)nc2n1C[C@H]1CCCO1	/	?	/	.	/	?
CC1(C)CC(=O)C=C(NCc2ccccc2)C1	.	.	.	.	.	.
CCOC(=O)c1ccc(NC(=O)COc2ccc(S(=O)(=O)NC(C)(C)C)cc2)cc1	.	.	.	.[1.9 µM]	.	.
CC(C)[C@H](NC(=O)c1ccco1)C(=O)OCC(=O)N1CCc2ccccc21	.	?	.	.	.	.
CCC(=O)N1CCN(c2ccc(NC(=O)c3ccc([N+](=O)[O-])o3)cc2Cl)CC1	20µM	14.1µM	/	0.631µM	.	/
Cc1c(NC(=S)N/C(=N/S(=O)(=O)c2ccccc2)c2ccccc2)c(=O)n(-c2ccccc2)n1C	.[9.22 µM]	/	/	.[10 µM]	.	/
O=C(NC(=S)Nc1ccc(N2CCOCC2)cc1)c1ccc2c(c1)OCCO2	.	20µM	?	/	.	?
O=[n+]1c2c(n([O-])c3cc(F)ccc31)CCCC2	.	.	.	.	.	.
O=C(CSc1nc(-c2ccco2)cc(C(F)(F)F)n1)NN1CCOCC1	/	.	/	/	.	/
O=[N+]([O-])c1ccccc1Oc1ccccc1Cl	.	.	32µM	.[10 µM]	.	.
CN(C)c1ccc(C(CNC(=O)c2cccc(C(F)(F)F)c2)N2CCCC2)cc1 (configuration not stated)	/	/	/	/	/	.
CC(C)c1nnc(NC(=O)C2c3ccccc3Oc3ccccc32)s1	.	?	.	.	.	.
Clc1ccc(C[n+]2csc3ccccc32)cc1	.	2.8µM	16µM	/	?	.
CC(C)NC(=O)c1cnc(N2CCN(c3ccccn3)CC2)c2ccccc12	.	32µM	?	.	.	?
COc1ccccc1NC(=S)c1ccccc1	?	28µM	22µM	.[10 µM]	.	.
SMILES	HttQ103 aggreg	ALDH1A1 block	HPGD block	HTT cytoprotect	JMJD2E inh	LMNA splice mod
O=C(CSc1ccccn1)N/N=C/C=C/c1ccccc1	.	.	20µM	.[10 µM]	.	?
COC(=O)C1Cc2ccccc2CN1C(=O)CCl (configuration not stated)	?	0.4µM	/	.[10 µM]	.	?
O=C(Nc1ccc(S(=O)(=O)NC2CCCC2)cc1)c1cnccn1	.	?	7.94µM	.[10 µM]	.	.
COc1ccc(CNC(=O)CCCN2C(=O)CSc3c2c(C)nn3-c2ccccc2)c(OC)c1	/	/	/	/	/	.
COC(=O)CCCC1=CC2=C(c3ccccc3)C(=O)C(C)(OC(=O)C3CCCC3)C(=O)C2=CN1CCCCO (configuration not stated)	.[9.22 µM]	?	.	.[10 µM]	?	.[9.22 µM]
Cc1c(Br)c([N+](=O)[O-])nn1CCCC(=O)Nc1sc2c(c1C(N)=O)CCC(C)C2 (configuration not stated)	.	25µM	11µM	.[10 µM]	.	.
C=C(C)COc1ccc(-c2n[nH]c(C)c2-c2ccc(OC)cc2)c(O)c1	?	?	.	.	.	?
Cc1cccc(NC(=O)CN2C(=O)N/C(=C/c3ccc(C)o3)C2=O)c1	.	10µM	.	.[10 µM]	.	.
O=C(c1ccc(Br)s1)N1CCCC1	.	.	14.1µM	.	.	.
Cc1ccc(CNC(=O)[C@H](C)[C@@H]2C[C@@]2(C)[C@@H](NC(=O)OCc2ccccc2)c2ccccc2)o1	/	?	.	.	.	/
COc1cc(Cl)c(NS(=O)(=O)c2ccc3c(c2)CC(C)N3C(=O)C2CCC2)c(OC)c1 (configuration not stated)	/	/	/	/	/	.
CCOC(=O)c1c(-c2ccc(OC)cc2)nc2nonc2c1N	?	.	.	0.71µM	.	.
CSCCC(NC(=O)c1cc([N+](=O)[O-])ccc1Cl)C(=O)O (configuration not stated)	.	.	.	.[10 µM]	.	.
CC[C@@H](C)[C@H](NS(=O)(=O)c1cccc2ccccc12)C(=O)N[C@H](C=O)Cc1c[nH]c2ccccc12	/	?	/	.	/	/
O=C(Nc1ccc(Cc2ccncc2)cc1)C1CC1	.	.	.	.	.	.
O=C(CSc1nc(-c2ccco2)cc(C(F)(F)F)n1)Nc1ccc2c(c1)OCO2	.	.	.	.[10 µM]	.	.
CCOC(=O)C1C(=O)C=C(c2ccc(C)cc2)CC1c1cccc([N+](=O)[O-])c1 (configuration not stated)	.	2.5µM	/	.[10 µM]	.	?
C=CCN1C(=O)/C(=C\c2ccco2)C(C(=O)OC)=C1C	.	.	31.6µM	.[10 µM]	.	.
COc1ccc(NC(=O)c2cnc(C)cn2)c2ncccc12	1.8µM	.	.	.[10 µM]	.	.
CCOC(=O)CSc1ccc(S(=O)(=O)N2CCCCC2)cc1[N+](=O)[O-]	.	.	.	/	.	.
Oc1ccc(-c2csc(NCc3ccco3)n2)cc1	.	?	.	.[10 µM]	?	.
COc1cc(N/N=C(\C)c2ccc(O)c(C)c2)nc(-c2ccccc2)n1	.[9.22 µM]	.	/	.[10 µM]	32µM	?
